In PubChem BioAssay (NCI) one finds growth inhibition data, which are given here for 21 compounds.

This is part of a sample that, as a whole, favours compounds with a hit. Of some 79,000 tested, about 15% had one in any assay. A number with no mark means an inactive call. Activity calls are given as the source filed them. Cut-off read from the data, not from the text of the source: active = growth inhibition above about 70%; inactive = the rest.

Experiment [1] in a line: NCI Yeast Anticancer Drug Screen. Data for the rad50 strain (AID 155).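 Note: 0% = growth of vehicle-only cultures of the same strain.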 To be noted: S. cerevisiae rad50 strain growth inhibition; at 50.0 µM; hits give high values. In outline:
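Yeast carrying a defined DNA repair defect were exposed to test compounds, and growth was compared with vehicle-treated controls to give percent inhibition.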

Experiment [2] is described as follows: NCI Yeast Anticancer Drug Screen. Data for the mec2-1 strain (AID 157). Conditions: S. cerevisiae mec2-1 strain, at 50.0 µM, hits give high values. In short, it runs like this: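 Growth inhibition is read against vehicle-treated controls after compound exposure of the mec2-1 yeast strain, which is defective in DNA damage repair or cell cycle control.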
Experiment [3] can be described thus: NCI Yeast Anticancer Drug Screen. Data for the sgs1 mgt1 strain (AID 161).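 Note: 0% = growth of cultures given vehicle only.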 Conditions: S. cerevisiae sgs1 mgt1 strain, at 50.0 µM, hits give high values. In outline: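 Compounds are added to genetically altered yeast, and growth is compared with cultures given vehicle alone to give percent inhibition.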
The nature of experiment [4]: NCI Yeast Anticancer Drug Screen. Data for the cln2 rad14 strain (AID 165).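 Note: 0% = growth equal to vehicle treated cultures.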 Conditions: S. cerevisiae cln2 rad14 strain, at 50.0 µM, hits give high values. In short, it runs like this:
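Growth inhibition, relative to vehicle-treated controls, is the read-out. The test organism is a yeast strain with defined genetic alterations, cln2 rad14.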

Experiment [5] can be described thus: NCI Yeast Anticancer Drug Screen. Data for the bub3 strain (AID 167). To be noted: S. cerevisiae bub3 mutant strain, at 50.0 µM, hits give high values. In outline:
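Compounds were applied to a genetically altered yeast strain carrying a cell-cycle control defect. Growth inhibition was scored against vehicle-treated controls.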

Experiment [6] is described as follows: NCI Yeast Anticancer Drug Screen. Data for the mlh1 rad18 strain (AID 175). Conditions: S. cerevisiae mlh1 rad18 strain growth inhibition; at 50.0 µM; hits give high values. In short, it runs like this:
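Cells of a genetically altered yeast strain, deficient in DNA damage repair, were treated with compound. Their growth was then compared with that of vehicle-treated cultures to give inhibition.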

With `O=C(Nc1cccc(Cl)c1Cl)c1cc(/C=C/c2ccc([N+](=O)[O-])cc2)on1`, the growth inhibition in experiment [1] is -21.2%; in experiment [2] it was 1.15%; in experiment [3] it was -12.8%; in experiment [4] it was 9.1%; in experiment [5], -8.25%; in experiment [6], -3.85%.
`Clc1nc(N2CCCCC2)c2[nH]cnc2n1`: the growth inhibition is -35.2% in experiment [1]; -6.2% in experiment [2]; 6.75% in experiment [3]; -9.8% in experiment [4]; -1.6% in experiment [5]; -0.9% in experiment [6].
With `COC12NC(=O)NC(=O)C1(c1ccccc1)CC(C)O2` (stereo unspecified), the growth inhibition was -2.7% in experiment [1]; -2.15% in experiment [2]; 6.8% in experiment [3]; -7.7% in experiment [4]; -24.1% in experiment [5]; -6.6% in experiment [6].
`O=[N+]([O-])c1ccc2nc(C(F)(F)F)cc(Cl)c2c1`: the growth inhibition in experiment [1] is 7.35%; in experiment [2], 5.3%; in experiment [3], 2%; in experiment [4] it was -66.9%; in experiment [5], -1.1%; in experiment [6], -9.75%.
With `CC12CC(c3ccccc3)C(C)(C(c3ccccc3)=C1c1ccccc1)C2(O)c1ccccc1` (stereo unspecified), the growth inhibition in experiment [1] was -2.85%; in experiment [2] it was 0.1%; in experiment [3] it was 12.7%; in experiment [4], -13.3%; in experiment [5], -2.45%; in experiment [6], 13.4%.
As to `C(=N\N1CCN(/N=C/c2cccc3ccccc23)CC1)/c1cccc2ccccc12`, the growth inhibition in experiment [1] is 16.2%; in experiment [2] it was 6.85%; in experiment [3], 19%; in experiment [4] it was 18.5%; in experiment [5], -0.65%; in experiment [6] it was 3.4%.
As to `O=C(NC(=S)Nc1ccc(S(=O)(=O)c2ccc(NC(=S)NC(=O)c3ccccc3)cc2)cc1)c1ccccc1`, the growth inhibition in experiment [1] was -28.5%; in experiment [2], -32.6%; in experiment [3] it was -7.8%; in experiment [4], 8.75%; in experiment [5], -32.1%; in experiment [6] it was -12.6%.
As for `COc1cc(C)c2c(c1)C=C[C@@H]1[C@@H]2CC[C@]2(C)C(=O)CC[C@@H]12`, the growth inhibition in experiment [1] was -10.1%; in experiment [2], 3.3%; in experiment [3], -2.55%; in experiment [4], -48.2%; in experiment [5], -0.05%; in experiment [6], -3.1%.
For `CS(=O)CCN=Cc1ccc(N=Nc2ccc(O)cc2)cc1` (stereo unspecified), the growth inhibition in experiment [1] is 5.8%; in experiment [2] it was 1.65%; in experiment [3], -0.85%; in experiment [4], -33.4%; in experiment [5], 13.5%; in experiment [6] it was 2.65%.
In the case of `CC(C)(O)c1ccccc1[S+]1OC(C)(C)c2ccccc21` (stereo unspecified), the growth inhibition in experiment [1] was 27.9%; in experiment [2], 17.6%; in experiment [3] it was 30.3%; in experiment [4] it was 56.8%; in experiment [5], 98.3% (active); in experiment [6], 35.8%.
Regarding `N#C/C(=C\c1cc(Br)c(O)c(Br)c1)c1ccccn1`, the growth inhibition in experiment [1] was 50.5%; in experiment [2], 50.1%; in experiment [3] it was 24.4%; in experiment [4], 2.55%; in experiment [5] it was -3.35%; in experiment [6], 52.6%.
Regarding `COc1ccccc1CNCc1nc2ccccc2[nH]1`, the growth inhibition in experiment [1] is 4.8%; in experiment [2], 2.6%; in experiment [3], 6.9%; in experiment [4], 13.2%; in experiment [5] it was 0.55%; in experiment [6], 36.6%.
In the case of `CSSC(SC)SC`, the growth inhibition was 31.9% in experiment [1]; -7.85% in experiment [2]; 13.6% in experiment [3]; -21.1% in experiment [4]; -11.6% in experiment [5]; 29.6% in experiment [6].
Take `COC(=O)/C=C(/Nc1ccccc1C(=O)O)C(=O)OC`: the growth inhibition was -5.55% in experiment [1]; 20.1% in experiment [2]; -5.15% in experiment [3]; 2.85% in experiment [4]; -16.1% in experiment [5]; -21.1% in experiment [6].
For `CN1CCCCC1C(O)CO` (stereo unspecified), the growth inhibition is 11.4% in experiment [1]; -5.7% in experiment [2]; -8.05% in experiment [3]; -47.4% in experiment [4]; -3.2% in experiment [5]; -27.1% in experiment [6].
Take `COc1c2c(c(OC)c(C(C)=O)c1OC(=O)c1ccccc1)CCO2`: the growth inhibition is 1% in experiment [1]; -14.4% in experiment [2]; 11.4% in experiment [3]; 11.8% in experiment [4]; 0.05% in experiment [5]; 15.6% in experiment [6].
With `CN1C(NC(=O)C(C)(C)O)C(C)(C)C(C)(C)C1NC(=O)C(C)(C)O` (stereo unspecified), the growth inhibition was 27.9% in experiment [1]; 2% in experiment [2]; 42.3% in experiment [3]; 6.8% in experiment [4]; 26.8% in experiment [5]; 29.6% in experiment [6].
On to `CCOC(=O)c1cnc2[nH]ccn2c1=O`, for which the growth inhibition in experiment [1] is -26.9%; in experiment [2] it was -43.3%; in experiment [3], -4.45%; in experiment [4], 10.3%; in experiment [5], -6.55%; in experiment [6], -8.75%.
Consider `COc1cc(CN2CCN(CCO)CC2)c(O)c(CN2CCN(CCO)CC2)c1`, for which the growth inhibition in experiment [1] is -2%; in experiment [2], 1.55%; in experiment [3], -23.4%; in experiment [4], -6.9%; in experiment [5] it was -5.45%; in experiment [6] it was 6.9%.
Consider `COC(=O)c1ccc(C)[n+](C2OC(COC(=O)c3ccccc3)C(OC(=O)c3ccccc3)C2OC(=O)c2ccccc2)c1` (stereo unspecified), for which the growth inhibition in experiment [1] was 5.2%; in experiment [2], 3.45%; in experiment [3], 8%; in experiment [4], -25.6%; in experiment [5], -14.2%; in experiment [6], 29.1%.
`CC1CCCC(C(O)(C(=O)O)C2CCCCC2)C1` (stereo unspecified): the growth inhibition is 23.2% in experiment [1]; 12.6% in experiment [2]; 22.4% in experiment [3]; 13.1% in experiment [4]; 13.1% in experiment [5]; 26.6% in experiment [6].
